Experimental data as given in PubChem BioAssay AID2315 (National Center for Advancing Translational Sciences (NCATS), 2010).
Where “and” joins values, the source holds several entries; their conditions need not be identical. Identical values can stand only once. Out of some 290,000 compounds screened, about 27,000 (9.3%) were called active. The entries come from a sample that favours actives as a whole. Values without a mark were called inactive. Rule as the data show it: active = inhibition mostly above about 28% (no sharp cut-off); inactive = mostly below about 43%.

Assay: A qHTS for Small Molecule Inhibitors of Shiga Toxin; also: 0% is about no effect
Settings: Vero cells, Shiga toxin protein synthesis inhibition reporter; at 38.7 µM, active compounds read high

| Structure (SMILES) | inhibition |
| --- | --- |
| O=C(OCC(=O)c1cccs1)C1=COCCO1 | 98.9% (active) |
| COc1ccccc1/C=C1\SC(=O)N(CCC(=O)N(C)C2CCS(=O)(=O)C2)C1=O (centres undefined) | 18.1% |
| CC(=O)c1nn(-c2cccc(Br)c2)cc1C(=O)c1cccc2ccccc12 | -19.7% |
| Cc1cccc(NC(=O)/C(=C\c2ccco2)NC(=O)c2ccccc2)c1 | -2.02% |
| Cc1ccc(C(=O)Oc2ccc(C(=S)N3CCOCC3)cc2)cc1 | 3.46% |
| Cc1cc(C(=O)N/N=C/c2ccccn2)c2ccccc2n1 | -6.51% |
| CN(C(=O)CC1C(=O)NCCN1Cc1ccc2ccccc2c1)C1CCOCC1 (centres undefined) | -0.828% |
| Cc1ccc(-c2nnc(Nc3ccc(C(=O)N(C)C)cc3)c3ccccc23)cc1S(N)(=O)=O | 1.45% |
| COc1ccccc1CCNS(=O)(=O)c1cn(C)nc1C | -8.83% |
| CCOc1ccc(S(=O)(=O)NCCCn2ccnc2)cc1NC(C)=O | -15.3% |
| C[C@H](NC(=O)C1CC(=O)N(c2ccc3c(c2)OCCO3)C1)C(=O)N1CCC(C(=O)O)CC1 (some centres undefined) | -10.9% |
| O=C(N=C1SC2CS(=O)(=O)CC2N1c1cc(Cl)ccc1Cl)C1CC1 (centres undefined) | -4.57% |
| Cc1cc(=O)oc2cc(OC(C)C(=O)NCCc3ccc(S(N)(=O)=O)cc3)ccc12 (centres undefined) | -15.1% |
| CCOc1cc(/C=N/NC(=O)c2cc(-c3ccccc3)nc3ccccc23)ccc1O | 46.8% (active) |
| CNC(=O)N1c2ccccc2C=Cc2ccccc21 | -6.09% |
| CC(C)c1nnc(NC(=O)C2CC(=O)N(CCc3ccc(F)cc3)C2)s1 (centres undefined) | -7.25% |
| O=C(NNC(=S)Nc1ccc(F)cc1)[C@H]1C[C@@H]1c1ccccc1 | -8.83% |
| CC1CCCCC1NC(=O)/C(C#N)=C/C=C/c1ccccc1[N+](=O)[O-] (centres undefined) | 52.2% (active) |
| Cc1ccc2c(C)c(C(=O)N(C)Cc3ccncn3)oc2c1C | 4.22% |
| O=C(CSc1cccc[n+]1[O-])c1ccc(Cl)cc1 | 5.16% |
| Cc1nccn1CCCNC(=O)CC1C(=O)NCCN1Cc1ccc(Cl)c(F)c1 (centres undefined) | -1.1% |
| Cc1[nH][nH]c(=O)c1C(c1ccc2c(c1)OCO2)c1c(C)[nH][nH]c1=O | -5.46% |
| Cc1cccc(S(=O)(=O)N2CN(CC3CCCO3)c3nc4ccccc4nc32)c1 (centres undefined) | -6.17% |
| Cc1cc(=O)oc2cc(OCC(=O)N3CCN(c4ccc(F)cc4)CC3)c(Cl)cc12 | -2.97% |

| Structure (SMILES) | inhibition |
| --- | --- |
| Cc1cc(C)c2oc(C(=O)Nc3ccc(S(=O)(=O)Nc4nccc(C)n4)cc3)cc(=O)c2c1 | 2.27% |
| O=C1C(=O)N(CCN2CCOCC2)C(c2cccc(Cl)c2)/C1=C(/O)c1ccc2c(c1)OCO2 (centres undefined) | -5.97% |
| COc1cc(/C=N/Nc2nc3ccccc3s2)ccc1O | 62.5% (active) |
| COc1cccc(S(=O)(=O)NCc2ccc(C(=O)NCc3ccccn3)cc2)c1 | -7.83% |
| CN(C)S(=O)(=O)c1cccc(NC(=O)Cc2ccsc2)c1 | -2.02% |
| CCOC(=O)c1cc(C)nc(S(C)(=O)=O)c1C#N | 47.2% |
| O=C(Nc1ccc(N2CCOCC2)cc1)c1ccc(-c2ccccc2[N+](=O)[O-])o1 | 46.4% (active) |
| CC(C)CC(=O)N/C(N)=N/c1nc2ccccc2s1 | 61.6% (active) |
| COc1ccc(C(=O)NC(C)Cn2nc(C)cc2C)cc1OC1CCN(C(C)=O)CC1 (centres undefined) | -5.64% |
| O=C1Nc2cc(C(=O)N3CCC(N4CCCCC4)CC3)ccc2S/C1=C\c1ccccc1 | -12.8% |
| CC(C)NS(=O)(=O)c1ccc(OCC(=O)NC2CCCCCC2)cc1 | -16.9% |
| CC(C)(C)NCc1cc(Br)ccc1OC1CCCC1 | -3.59% |
| C=CCOc1nc2c(c(=O)n(C)c(=O)n2C)n1Cc1ccc(Cl)cc1Cl | -1.49% |
| CC(C)NC(=O)COCc1cc(-c2ccc3c(c2)OCO3)on1 | 45.3% (active) |
| C=CCNC(=O)c1ccccc1SCc1c(C)noc1C | -38.8% |
| O=C(Nc1cccc(-c2nnc(-c3ccccc3)o2)c1)C1CCCO1 (centres undefined) | 85% (active) |
| COc1ccccc1C(=O)Nc1ccnn1C1CCN(Cc2cnn(C)c2)CC1 | 14.1% |
| O=c1[nH]cnc(O)c1C(c1ccc(F)cc1)c1c(O)nc[nH]c1=O | 8.92% |
| COc1cccc(N(C(=O)CNC(=O)c2ccco2)C(C(=O)NC2CCCCC2)c2cccnc2)c1 (centres undefined) | -9.43% |
| CCc1ccccc1NC(=O)c1ccc2c(c1)CCN2S(C)(=O)=O | 21.4% |
| Cc1cc2occ(CC(=O)NNC(=O)c3ccccc3F)c2cc1C | 18% |
| COc1ccc(/C=N/NC(=O)C2CC2)c(OC)c1OC | -1.72% |
| CCN(CC)C(=O)CSc1nc2ccccc2o1 | 67.4% (active) |
| COc1ccc(CNC(=O)c2ccc(Br)s2)cc1OC | 31.8% |

| Structure (SMILES) | inhibition |
| --- | --- |
| CCOc1ccc(NC(=O)c2nc(SCC)ncc2Cl)cc1 | -3.26% |
| Cc1ccc(NC(=O)Cc2nnc(SCC(=O)Nc3nncs3)n2C)cc1 | -6.25% |
| COc1ccccc1N1CCN(S(=O)(=O)c2ccc3c(c2)NC(=O)CS3)CC1 | 16.6% |
| Oc1ccc(-c2c(-c3ccccc3)nn3c(C(F)(F)F)cc(C(F)(F)F)nc23)cc1 | -10.8% |
| COc1ccc(-c2ccc(CCC(=O)O)n2-c2ccc(O)cc2)cc1 | 4.87% |
| Clc1cc(NC2CCCCC2)ncn1 | -10.3% |
| Cc1cccc(NC(=O)CSc2nnc(-c3ccco3)o2)c1 | -23.3% |
| CN1CCN(/N=C/c2ccc(C#N)cc2)CC1 | 81.4% |
| COc1cccc(N(C(=O)C2COc3ccccc3O2)C(C(=O)NC2CCCCC2)c2ccc(O)cc2)c1 (centres undefined) | -2.98% |
| Cc1ccc(OCCOCCOc2ccc(Br)cc2/C=N\NC(=O)c2ccncc2)cc1 | -5.78% |
| NC(=O)c1oc2ccccc2c1NC(=O)CS(=O)(=O)c1ccccc1 | 12.2% |
| O=C(Nc1ccc(O)cc1)c1ccc(NC(=O)c2ccco2)cc1 | 32.1% (active) |
| COc1ccc(-c2ccc(CCC(=O)O)n2NC(=O)c2ccc(C(C)(C)C)cc2)cc1 | 21% (active) |
| Fc1ccc(CSc2nnc(-c3cc4c(s3)-c3ccccc3CC4)o2)cc1 | -15% |
| COCCCNC(=O)CNC(=O)c1nn(-c2ccc(OC)cc2)c(=O)c2ccccc12 | -3.74% |
| COC(=O)c1ccc(COc2ccc(C#N)cc2)o1 | -6.04% |
| Cc1ccc(CNC(=O)C2(C(F)(F)F)C/C(=C\Cc3ccccc3)CCCO2)o1 (centres undefined) | -4.26% and 0.0699% |
| COC(=O)c1cccc([N+](=O)[O-])c1CS(=O)(=O)c1ccc(C)cc1 | -10.2% |
| O=c1c2cc([N+](=O)[O-])ccc2nc2n1CCC2 | -7.31% |
| Cc1ccc(CN2CCC(n3nccc3NC(=O)CCCc3ccccc3)CC2)o1 | 21.2% |
| CCC(C)NC(=O)c1c(N)n(/N=C/c2cccs2)c2nc3ccccc3nc12 (centres undefined) | 107% (active) |
| CCn1cc(CN2CCN(CC(C)(C)C)C(CCO)C2)c2ccccc21 (centres undefined) | 8.71% |
| O=C(CSc1nc2ccccc2s1)Nc1ccc(C(=O)O)cc1 | -1.35% |
| COc1ccc(Cn2c(-c3ccc(Cl)cc3)c[n+]3ccccc23)cc1 | 96.6% (active) |

| Structure (SMILES) | inhibition |
| --- | --- |
| COc1cc2ccccc2cc1C(=O)Nc1ccccc1C | 32.5% (active) |
| COc1ccc(C(=O)Nc2nc(-c3ccc(OC)cc3)c(-c3ccc([N+](=O)[O-])cc3)s2)cc1 | -3.81% |
| O=C(Nc1ccc(-c2csc(Nc3cccc(C(F)(F)F)c3)n2)cc1)c1cccc(C(F)(F)F)c1 | -5.94% |
| Cc1ccc2c(c1)c1ncnc(N3CCc4ccccc4C3)c1n2C | 61.5% (active) |
| O=C(NC1CCCC1)C(=O)c1c[nH]c2ccccc12 | 60.6% (active) |
| Cc1cc(NC(=O)Nc2ccc(Cl)cc2)n(-c2ccccc2)n1 | 15.7% |
| CCCCC(=O)Nc1nnc(S(=O)(=O)N(C)Cc2ccco2)s1 | 10.1% |
| O=C1CSC(=S)N1c1ccc(Cl)c(Cl)c1 | 24.6% |
| COc1ccc(C(=O)NCc2nnc(SCC(=O)NC3=NCCS3)n2C)cc1 | -9.89% |
| Cc1cc(Nc2ccccc2)n(C(=O)c2ccc(N)cc2)n1 | 47.2% (active) |
| Fc1cccc(Cl)c1CSc1ccc(-c2ccco2)nn1 | 89% (active) |
| Cc1nc(Cl)cc(N/N=C/c2ccccc2)n1 | 47.5% |
| CCOc1ccc2nc(Nc3nc4ccc(NC(C)=O)cc4s3)sc2c1 | 50.5% |
| Cc1cc(C)cc(OCC(=O)NNC(=O)c2cc3ccccc3oc2=O)c1 | 38.5% |
| O=C(O)C1CCC(CNS(=O)(=O)c2ccc(Br)cc2)CC1 (centres undefined) | -6.36% |
| CCc1ccc(N2CC(C(=O)Nc3ccc(S(=O)(=O)Nc4nccs4)cc3)CC2=O)cc1 (centres undefined) | 16.7% |
| Cc1nn2c(NCCN(C)C)c3c(nc2c1-c1ccccc1)CCC3 | -1.35% |
| COc1ccc(CN2CC(C(=O)NCCc3ccc(Cl)cc3)CC2=O)cc1 (centres undefined) | -11.7% |
| Cc1cc(C(=O)CSc2nc(N)cc(=O)[nH]2)c(C)n1Cc1ccco1 | -5.79% |
| CC(=O)Nc1ccc(NC(=O)CC2CCCC2)cc1 | 48.2% (active) |
| N/C(=N\OC(=O)CCc1ccccc1)c1ccc(Cl)cc1 | 61% (active) |
| CC(=O)Cn1ncc(N2CCOCC2)c(Br)c1=O | -5.02% |
